Bioassay records from PubChem.
Apoferritin bind: qHTS Assay for Identification of Novel General Anesthetics. apoferritin/1-aminoanthracene competitive binding, fluorescence. Potency, µM (doses to about 77.5 µM), for inactives: top-dose activity change, negative = displacement, usual class: inhibitors. 350,000 tested, 0.074% active; also: potency is read from the fitted curve at half-maximal effect; % is scaled to controls: 0 for no effect and ±100 for the full control effect; nearly all actives have a fitted effect of over 20% in size
Target sequence (P02791 2-175 limits assumed): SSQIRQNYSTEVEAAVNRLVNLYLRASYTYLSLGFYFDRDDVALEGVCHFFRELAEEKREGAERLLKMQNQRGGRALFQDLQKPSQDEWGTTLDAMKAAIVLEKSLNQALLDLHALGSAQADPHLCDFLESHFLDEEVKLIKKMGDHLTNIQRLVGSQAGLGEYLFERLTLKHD
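In PBS, apoferritin at 10 uM is loaded with 1-AMA from a 50% saturated solution. After 10 min of compound exposure at ambient temperature, reduced 535 nm fluorescence indicates probe displacement.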
Nrf2 block: Nrf2 qHTS screen for inhibitors; A549 ARE-Fluc reporter, luciferase luminescence, 18-24 h; Potency, µM (highest dose often 46 µM), without a hit: at the highest dose activity change, negative = inhibition, usual class: inhibitors; 360,000 tested, 2.1% active; also: potency is read from the fitted curve at half-maximal effect; % is scaled to controls: 0 for no effect and ±100 for the full control effect; nearly all actives have a fitted effect of over 60% in size
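Reporter: ARE-Fluc in A549. Exposure: 18-24 h, 37 °C, 5% CO2, 5% FBS OPTI-MEM. Readouts: fluorescent cytotoxicity (CellTiter-Fluor), then luminescent Nrf2 signal after BugLite.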
A549 tox: Nrf2 qHTS screen for inhibitors: counterscreen for cytotoxicity; 390,000 tested, 0.16% active; A549 ARE-Fluc cells, CellTiter-Fluor viability, 18-24 h; Potency, µM (titrated, usually from 46 µM), inactives show at the highest dose activity change, negative = cytotoxicity, actives largely listed as inhibitors; also: potency is read from the fitted curve at half-maximal effect; % is scaled to controls: 0 for no effect and ±100 for the full control effect
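A549 ARE_Fluc cells in 5% FBS OPTI-MEM were exposed to compounds in concentration-response for 18-24 h at 37 deg C. Viability was read by CellTiter-Fluor fluorescence (Ex 405/Em 525) after 30 min, before the luciferase read.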
Giardia killer: Small Molecules that selectively kill Giardia lamblia: qHTS; activity change, % at 7.66 µM, hits read low; Giardia lamblia trophozoite viability; 340,000 tested, 0.15% active; in the data active = activity change below about -80%; inconclusive = between about -30% and that limit;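 also: parasites exposed to compound for two days anaerobically before the ATP read; % is scaled to controls: 0 for no effect and ±100 for the full control effect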
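Media and compound were dispensed first, then trophozoites at 100 cells/well; plates sat 48 hrs at 37 deg C without oxygen before ATP luminescence reagent was added and read after 15-30 min at room temperature.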
mIDH1 inhibitor: qHTS for Inhibitors of mutant isocitrate dehydrogenase 1 (IDH1): qHTS; Isocitrate dehydrogenase [NADP] cytoplasmic (Homo sapiens), O75874; IDH1-R132H enzyme, NADPH consumption, diaphorase/resazurin fluorescence; Potency, µM (doses to about 76.6 µM), inactives show top-dose activity change, negative = inhibition, hits mostly inhibitors; 390,000 tested, 0.093% active; also: potency is read from the fitted curve at half-maximal effect; % is scaled to controls: 0 for no effect and ±100 for the full control effect; nearly all actives have a fitted effect of over 65% in size
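IDH1-R132H (0.5 ug/mL dispensed) in pH 7.5 Tris buffer was preincubated 30 min with compound, then given a substrate mix of 0.016 mM NADPH and 2 mM alpha-KG for 80 min at room temperature; remaining NADPH was read by diaphorase/resazurin fluorescence.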
Nrf2 ARE act: qHTS of Nrf2 Activators. AREc32 ARE-luciferase reporter (MCF7-derived line), luminescence, 24 h. 410,000 tested, 0.31% active. Potency, µM (series often up to 46.1 µM), for inactives: at the highest dose activation, usual class: activators; also: potency is read from the fitted curve at half-maximal effect; % of control where 0% means no effect; nearly all actives have a fitted effect of over 65% in size
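Quantitative high-throughput format: AREc32 reporter cells, 1000 per well, received compound by pin transfer and were incubated 24 hr at 37 deg C, 5% CO2, before Steady-Glo luminescence detection.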
* = called active by the depositor; u = inconclusive; x = not tested or not shown; [ ] = remark or other dose. Hits are enriched below; roughly 2.3% of the tested compounds scored in any of these assays. Unless noted, calls follow the shape of the dose curve; as a rule, active = well fitted curve in the direction sought with a large enough effect; inconclusive = small, poorly fitted or top-dose-only effect, or another doubt; inactive = no such curve, though single readings can be large; an effect the other way counts as inactive or inconclusive.

SMILES	Apoferritin bind	Nrf2 block	A549 tox	Giardia killer	mIDH1 inhibitor	Nrf2 ARE act
CCc1ccc(NCc2cc3ccc(OC)cc3n(CC(=O)Nc3ccc(C)c(Cl)c3)c2=O)cc1	-8.5%	29.0%	4.8%	x	-0.7%	-0.8%
O=C1c2ccc3c4c(ccc(c24)C(=O)N1CCCCO)C(=O)N(CCCCO)C3=O	u	u	18.4µM*	u	1.4%	-2.3%
CCc1cc[n+](C2=C([O-])c3ccccc3C(=O)/C2=N\S(=O)(=O)c2cccs2)cc1	-9.6%	18.4µM*	u	-21.7	19.4%	-2.4%
CCOCCc1nn2c(=O)cc(COC(=O)C3CCCCC3)nc2s1	u	8.0%	-0.3%	x	-11.8%	0.6%
Cc1cc(NC(=O)Cc2ccccc2)c2ccccc2n1	-7.6%	9.2µM*	-2.1%	-4.1	-5.3%	0.8%
CCC(=O)N1CCc2cc(Br)cc(S(=O)(=O)N3CCCC(C(=O)Nc4cccc(F)c4)C3)c21 (configuration not stated)	-2.3%	u	-11.0%	x	-2.3%	0.6%
CC1CCc2c(sc3nnn(Cc4ccccc4Cl)c(=O)c23)C1 (configuration not stated)	u	u	1.0%	x	0.0%	-0.5%
Cc1cc(C)c[n+](C(C)C(=O)c2ccc(-c3ccccc3)cc2)c1 (configuration not stated)	-12.2%	14.6µM*	-9.7%	-2.6	1.6%	-0.4%
CCCc1nc2ccccc2c(C(=O)OCC(=O)Nc2ccc(S(=O)(=O)N3CCOCC3)cc2)c1CC	u	23.1µM*	u	2.0	7.7%	0.0%
COc1ccc(-n2c(CCc3ccccc3)nnc2SCC(=O)c2ccc(Cl)cc2)cc1	-13.0%	u	u	-9.3	3.0%	0.0%
Cc1ccc(/C=N/Nc2nnc(Cl)c3ccccc23)cc1	-18.6%	u	6.8%	u	-2.6%	u
CC1Cc2ccccc2N1C(=O)CSc1nnc(-c2ccccc2)c(-c2ccccc2)n1 (configuration not stated)	-13.8%	23.1µM*	0.0%[1.84 µM]	-12.9	9.5%	-0.2%
CCOC(=O)c1ccc(N2C(=O)c3n[nH]c(C)c3C2c2ccc(OCC)cc2)cc1 (configuration not stated)	u	u	-14.8%	x	-18.2%	-3.9%
COc1ccc(-c2ccc3c(c2)C2CC3CCN2)cc1 (configuration not stated)	x	u	-7.3%	-22.9	-3.0%	4.0%
CC(=O)N1c2ccc(S(=O)(=O)NCCC(=O)NCCc3ccc(C)cc3)cc2CC1C (configuration not stated)	-7.2%	16.4µM*	-7.8%	3.3	0.0%	0.1%
COc1ccc(-n2nc(C(=O)NCCc3cccc(C)c3)c3c4ccccc4n(C)c3c2=O)cc1Cl	-5.6%	6.7%	4.9%	x	0.0%	4.2%
CN(CC(=O)Nc1ccc(Cl)c(C(F)(F)F)c1)C(=O)C1CCN(C(=O)c2ccc(Cl)cc2)CC1	x	23.1µM*	u	-15.6	-8.7%	-0.7%
CCN1CCN(C(=O)c2cc(COc3ccc4ncccc4c3)on2)CC1	-11.4%	20.6µM*	-11.9%	11.3	2.7%	0.1%
O=C(Cn1cc(SCc2ccc(Cl)cc2)c2ccccc21)N1CCCC1	289.0%	-7.1%	-2.8%	x	-8.3%	-0.4%
CCCCN1C(=O)c2[nH]nc(-c3ccccc3O)c2C1c1ccc(OCc2ccccc2)cc1 (configuration not stated)	1.1%	14.6µM*	u	x	-15.7%	2.0%
CN(C(=O)CSc1nnc(-c2ccccc2F)o1)c1ccccc1	x	u	3.6%	6.9	1.5%	3.9%
C[C@H](CO)N1C[C@H](C)[C@@H](CN(C)Cc2ccc3c(c2)OCO3)Oc2cc(Br)ccc2S1(=O)=O	x	x	x	x	-6.4%	3.3%
CCOc1cc(C=C(C(=O)OC)C(=O)OC)ccc1OCc1ccc([N+](=O)[O-])cc1	u	18.4µM*	u	-9.0	-0.9%	-3.3%
